# EBI2 antag: antagonists of human EBI2 receptor | EBI2 beta-arrestin recruitment, luminescence, 7a,25-OHC stimulated | actives 0.81% (n = 360,000) | inhibition, % at 5 µM; in the data active = inhibition above about 38%;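 note: enzyme fragment complementation signal reports receptor beta-arrestin coupling in cells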
# Target sequence (P32249 whole entry, looked up, the tested form may be a part): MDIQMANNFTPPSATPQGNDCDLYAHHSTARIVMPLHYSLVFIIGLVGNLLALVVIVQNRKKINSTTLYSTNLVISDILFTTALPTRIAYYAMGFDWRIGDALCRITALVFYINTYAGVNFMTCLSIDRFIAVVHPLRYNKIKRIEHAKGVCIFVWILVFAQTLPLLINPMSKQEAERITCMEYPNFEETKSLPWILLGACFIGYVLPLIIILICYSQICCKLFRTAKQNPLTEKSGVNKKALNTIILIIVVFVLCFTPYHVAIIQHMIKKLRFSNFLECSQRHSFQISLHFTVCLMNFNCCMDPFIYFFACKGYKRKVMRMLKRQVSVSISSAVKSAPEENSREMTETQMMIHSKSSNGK
# SKKanGAS inh: SKKanGAS growth inhibition; actives 1.3% (n = 300,000); S. pyogenes SKKanGAS, kanamycin growth, BacTiter-Glo, 6 h; AID 1662; inhibition, % at 7.5 µM;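 active = mean replicate score, as percent of positive control median, at least 50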;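 note: strain carries kanamycin resistance gene driven by streptokinase promoter and grows in 40 µg/ml kanamycin; loss of luminescence reflects streptokinase promoter inhibition or plain growth inhibition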
# tim23-1 inh: inhibits growth of tim23-1 mutant yeast; S. cerevisiae tim23-1 growth, BacTiter-Glo luminescence, 24 h; inhibition, % at 20 µM; actives 1.3% (n = 330,000); AID 463212;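 active = growth inhibition of the mutant yeast at or above 50%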;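 note: temperature-sensitive mutant grown at 25 °C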
# tim10-1 inh: inhibits growth of tim10-1 mutant yeast; S. cerevisiae tim10-1 ts strain growth, BacTiter-Glo, 24 h; inhibition, % at 20 µM; actives 2.2% (n = 330,000);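 active = inhibition of at least 40%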;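 note: mutant grown at 25 °C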
# PfHsp90 set2: inhibits growth of yeast expressing Plasmodium falciparum Hsp90; S. cerevisiae expressing PfHsp90, BacTiter-Glo ATP, 48 h; yeast lacking PDR1 and PDR3 efflux regulators; inhibition, % at 9.4 µM; actives 0.32% (n = 310,000);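 active = every replicate shows inhibition above about 80%, whatever the replicate mean, limit read from the data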
# TIM10 inh: TIM10 yeast growth inhibition; S. cerevisiae TIM10 strain growth, BacTiter-Glo luminescence, 24 h; inhibition, % at 10 µM; actives 1.4% (n = 330,000); AID 463195;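 active = inhibition of 40% or more at the single tested concentration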;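 note: wild-type TIM10 isogenic control strain grown at permissive 25 °C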
# Numbers stand for hits; . = inactive; / = no result given. In the library only some 4.7% were active in any assay of this set; here they are far more common.
SMILES,EBI2 antag,SKKanGAS inh,tim23-1 inh,tim10-1 inh,PfHsp90 set2,TIM10 inh
Cc1nc2c(C(=O)NCCC(C)C)c[nH]n2c(=O)c1Cc1ccccc1F,.,93,.,.,.,.
Cc1c(Cl)cccc1-c1ccc(CNCc2ccccn2)o1,.,82.8,.,.,.,.
Cc1ccccc1OCC(=O)Nc1ccc(C(=O)Nc2ccccc2C(=O)O)cc1,.,59.4,.,.,.,.
O=C(Nc1nc2n(n1)C(c1ccc(Cl)cc1)CC(c1ccc(Cl)cc1)N2)c1ccco1 (stereo not drawn),/,54.9,.,.,/,.
Cc1cc(C(=O)NC(C)C2CCCO2)no1 (stereo not drawn),.,.,.,.,/,.
Cc1nn(C)c(Cl)c1C(=O)NCC(=O)Nc1ccc(C(C)C)cc1,.,.,.,.,.,.
Cc1ccc(S(=O)(=O)N2CCCCC2)cc1NC(=O)c1ccc(Cl)nc1,.,/,.,.,.,.
COCC1CCN(C(=O)CCc2nnc(C3(c4ccc(Cl)cc4)CCC3)o2)CC1,.,.,.,.,.,.
O=C(Nc1ccccc1F)NC1CCCCCCC1,.,49.5,.,.,.,.
Cc1ccc(-c2nnc(NC(=O)c3ccco3)o2)c(C)c1,.,83.7,.,.,.,.
O=C(O)CNc1nc(-c2ccccc2)nc2ccccc12,.,.,.,.,.,.
CCN(CC)S(=O)(=O)c1ccc(C(=O)NC(=S)N2CCCCC2C)cc1 (stereo not drawn),.,/,/,/,/,/
CC(C)(C)c1nnc(NS(=O)(=O)c2cc(Cl)ccc2Cl)s1,.,.,.,.,.,.
COc1c(N2CCNC(C)C2)c(F)cc2c(=O)c(C(=O)O)cn(C3CC3)c12 (stereo not drawn),/,105.4,.,.,/,.
O=C1Nc2ccccc2S/C1=C/Nc1cccc(Cl)c1,.,75.7,.,.,/,.
C[C@@H](C[C@@H](O)[C@H](O)C(C)(C)O)[C@@H]1CC[C@]2(C)C3=CC[C@H]4C(C)(C)C(=O)CC[C@]4(C)[C@H]3CC[C@@]12C,.,96.3,.,.,.,.
CCN(CC)S(=O)(=O)c1ccc2oc(C(=O)NCc3ccc(C)cc3)c(C)c2c1,70,.,.,.,.,.
CC(C)CC(=O)/C(=C\c1ccc(Cl)cc1Cl)n1cncn1,.,.,/,/,129.2,/
O=C1C(=Cc2ccccn2)CCc2ccccc21,.,/,/,/,/,/
COc1c(N2CCN(C(=S)NC3CC4CCC3C4)C(C)C2)c(F)cc2c(=O)c(C(=O)O)cn(C3CC3)c12 (stereo not drawn),.,101.5,.,.,.,.
CC(=O)c1ccc(C(=O)Nc2nnc(-c3ccc(Cl)cc3)o2)cc1,.,91,.,.,.,.
COc1ccccc1Nc1nc(C)cc(C)n1,.,.,.,.,.,.
Cc1cc(C(=O)N/N=C/c2cc(N=Nc3ccccc3)ccc2O)n[nH]1,.,87.8,/,/,.,/
O=C(O)c1ccc(N2C(=O)/C(=C/c3ccc(-c4ccc([N+](=O)[O-])cc4)o3)C=C2c2ccccc2)cc1,.,104,.,.,.,.
NC(=O)c1ccc(NC(=O)COC(=O)c2c3c(nc4ccccc24)/C(=C\c2cccs2)CCC3)cc1,.,91.0,.,.,/,.
SMILES,EBI2 antag,SKKanGAS inh,tim23-1 inh,tim10-1 inh,PfHsp90 set2,TIM10 inh
Cc1cc(NC(=O)CN2C(=O)c3ccccc3C2=O)no1,.,50,.,.,.,.
Cc1cc(/C=C(\C#N)C(=O)OCC(=O)N(C)c2c(N)n(Cc3ccccc3)c(=O)[nH]c2=O)c(C)n1CC(C)C,.,/,/,/,/,/
O=C(N/N=C\C=C\c1ccc([N+](=O)[O-])o1)c1cccs1,.,91,.,.,.,.
CC(=O)OC[C@]12CC[C@H]3[C@@](C)(CC[C@H]4C(C)(C)CCC[C@]34C)[C@@H]1CC(C1=CC(=O)OC1O)O2 (stereo partly drawn),87,/,/,/,/,/
COc1ccc([N+](=O)[O-])cc1NC(=O)c1cc(C)c(C)o1,.,.,.,.,.,.
COC(=O)[C@]12CCCCC=C1N(Cc1ccco1)C(=O)[C@H](CC(=O)NCc1ccccc1)C2,.,/,/,/,/,/
COC(=O)CN1C(=S)N(c2ccc(OC)cc2)C(=O)/C1=C/c1ccc(N2CCOCC2)cc1,.,.,/,/,.,/
CCC(C)C(=O)Nn1c(C2CC2)nc2cc(OC)c(OC)cc2c1=O (stereo not drawn),.,.,.,.,.,.
O=C(c1ccc(Cl)cc1)N1CCN(c2ccnc3cc(Cl)ccc23)CC1,51,.,/,/,.,/
COc1ccccc1NC(=O)c1ccc(NC(=O)c2ccco2)cc1,.,.,.,.,.,.
COc1ccc(-c2cc(C(=O)NNC(=S)NC(=O)c3c(-c4ccccc4)noc3C)[nH]n2)cc1,.,93,.,.,.,.
OC1CCCN(c2c3c(nc4cc(-c5cccc(Cl)c5)nn24)CCC3)C1 (stereo not drawn),.,.,.,.,.,.
O=C(NCc1ccccc1)c1ccccc1,.,/,/,/,.,/
CCOC(=O)c1nc(Nc2ccc(Nc3ccccc3)cc2)c2ccccc2n1,.,56,/,/,.,/
COCc1cc(=O)[nH]c(Nc2nc3ccccc3o2)n1,.,53,.,.,.,.
CCN(CC)C(=O)c1cn(-c2cccc(OC)c2)c(=O)c2ccccc12,.,.,.,.,.,.
CCOC(=O)C1(C)CCCCCN1C(=O)c1ccco1 (stereo not drawn),.,/,/,/,/,/
N#Cc1c(N)nc(Sc2ccc(Cl)cc2)c(C#N)c1-c1ccccc1Cl,.,74.8,.,.,.,.
CCCc1nc2ccccc2n1CCOc1ccccc1,.,.,.,.,.,.
CS(=O)(=O)N(CC(=O)Nc1ccccc1Br)Cc1ccccc1,.,.,.,.,.,.
O=C1c2ccccc2CCCC12N=NCC2c1cccc2ccccc12 (stereo not drawn),.,49.8,.,.,.,.
O=C(NCC(c1ccco1)N1CCN(c2ccccc2F)CC1)OCc1ccccc1 (stereo not drawn),.,.,.,.,.,.
CC(=O)N1CCN(c2ccc(OC[C@H]3CO[C@](Cn4ccnc4)(c4ccc(Cl)cc4Cl)O3)cc2)CC1,.,.,.,.,104.4,.
CC1(C(=O)OCC(=O)Nc2nnc(-c3ccccc3)o2)CC1(Cl)Cl (stereo not drawn),.,73.2,.,.,.,.
